Source: PubChem BioAssay (National Center for Advancing Translational Sciences (NCATS))
In the library only some 2.4% were active in any assay of this set; here they are far more common.
FEN1 inhibitor – blocks human flap endonuclease 1 | P39748 | Recombinant FEN1 flap cleavage, fluorescence, 15 min | Potency, µM (top dose mostly 114 µM), inactives show at the top dose activity change, negative = inhibition, actives largely listed as inhibitors | 390,000 tested, 0.35% active | AID 588795; further: on the % scale 0 is the no-effect control and ±100 the full control effect; nearly all actives have a fitted effect of over 65% in size
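Recombinant FEN1 (10 nM) was preincubated with pin-transferred compounds for 15 min at room temperature, then flap DNA substrate (50 nM final) was added. Plates were read at 0 and 15 min, and normalized concentration–response data were fitted to a four-parameter Hill equation.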
Pol kappa inh-1 – blocks human DNA polymerase kappa activity | Q9UBT6 | purified Pol kappa, fluorescent DNA synthesis assay, 10 min | Potency, µM (series often up to 107 µM), for the others: at the highest dose activity, negative = inhibition, most hits filed as inhibitors | 400,000 tested, 0.53% active; further: on the % scale 0 is the no-effect control and ±100 the full control effect
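Inhibition of 10 nM Pol kappa is measured by a fluorescent read-out at 0 and 10 min following addition of 50 nM substrate (final), with a 15-min room-temperature compound preincubation.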
Pol eta inh-1 – DNA polymerase eta (human) inhibition | Q9Y253 | recombinant Pol eta, fluorescent DNA replication assay | Potency, µM (series often up to 114 µM), without a hit: at the highest dose activity change, negative = inhibition, most hits filed as inhibitors | 390,000 tested, 1.2% active | AID 588591; further: on the % scale 0 is the no-effect control and ±100 the full control effect
Target sequence (Q9Y253 whole entry, looked up): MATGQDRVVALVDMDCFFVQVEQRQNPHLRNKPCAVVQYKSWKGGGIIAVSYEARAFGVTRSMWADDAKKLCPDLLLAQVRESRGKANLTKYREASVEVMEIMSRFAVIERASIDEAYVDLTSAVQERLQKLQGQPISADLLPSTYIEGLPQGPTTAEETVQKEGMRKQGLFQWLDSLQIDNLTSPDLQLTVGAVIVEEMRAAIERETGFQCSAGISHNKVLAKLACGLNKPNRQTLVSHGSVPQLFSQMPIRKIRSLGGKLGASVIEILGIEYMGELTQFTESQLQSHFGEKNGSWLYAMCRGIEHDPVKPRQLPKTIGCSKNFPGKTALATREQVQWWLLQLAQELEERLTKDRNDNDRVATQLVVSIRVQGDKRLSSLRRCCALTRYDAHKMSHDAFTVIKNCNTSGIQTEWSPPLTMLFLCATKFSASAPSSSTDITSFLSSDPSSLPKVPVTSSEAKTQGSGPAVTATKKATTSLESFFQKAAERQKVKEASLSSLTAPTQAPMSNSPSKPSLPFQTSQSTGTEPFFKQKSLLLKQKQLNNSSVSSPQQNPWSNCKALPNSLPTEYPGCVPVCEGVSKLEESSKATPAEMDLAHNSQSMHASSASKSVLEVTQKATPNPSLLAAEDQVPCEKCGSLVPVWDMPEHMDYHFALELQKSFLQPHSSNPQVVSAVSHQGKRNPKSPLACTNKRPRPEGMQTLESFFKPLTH
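Pol eta at 10 nM preincubated with compounds 15 min at room temperature; reaction started with fluorescent substrate (50 nM final) and read kinetically at 0 and 10 min.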
Pol beta inh – blocks human DNA polymerase beta activity; Pol beta primer extension/strand displacement, fluorescence kinetic; AID 485314; 340,000 tested, 1.3% active; Potency, µM (highest dose often 114 µM), for inactives: top-dose activity change, negative = inhibition, hits mostly inhibitors; P06746; further: on the % scale 0 is the no-effect control and ±100 the full control effect
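Human Pol beta at 10 nM; strand-displacement substrate 50 nM final. Compound exposure 15 min at room temperature before start, reaction 10 min at room temperature.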
Pol iota inh – DNA polymerase iota (human) inhibition. Q9UNA4. Pol iota fluorescent replication assay, 10 min. Potency, µM (top dose mostly 115 µM), for the others: at the top dose activity, negative = inhibition, hits mostly inhibitors. 390,000 tested, 1% active. AID 588590
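Fluorescent replication assay read twice, at 0 min and 10 min after adding 50 nM (final) substrate. Enzyme (10 nM) and compounds were first incubated 15 min at room temperature; enzyme-free buffer wells were negative controls.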
WRN helicase inh – inhibitors of human WRN helicase; WRN helicase unwinding, fluorescent forked duplex, kinetic; Potency, µM (titrated, usually from 114 µM), for the others: top-dose activity change, negative = inhibition, usual class: inhibitors; 360,000 tested, 0.46% active; further: on the % scale 0 is the no-effect control and ±100 the full control effect; nearly all actives have a fitted effect of over 55% in size
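Kinetic red-fluorescence monitoring (525/598 nm) tracks WRN helicase activity after 100 nM fluorophore-quencher forked duplex and 2 mM ATP are added to 20 nM enzyme pretreated 15 min at room temperature with compound.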
Pol iota confirm – Human Pol iota inhibitor confirmatory assay; shares compounds with Pol kappa inh-1; Pol iota primer extension, TAMRA/BHQ fluorescence; Potency, µM, hits mostly inhibitors; 1,500 tested, 77% active; AID 720496
Pol kappa inh-2 – Pol kappa (human) inhibition, cherry-pick confirmation | shares compounds with Pol eta inh-1 | purified Pol-kappa, fluorescent strand-displacement substrate | Potency, µM, usual class: inhibitors | 920 tested, 76% active
Pol eta inh-2 – confirmation of human DNA polymerase eta inhibitors; shares compounds with Pol eta inh-1; AID 720502; Pol eta primer extension, TAMRA/BHQ fluorescence, 10 min; Potency, µM, actives largely listed as inhibitors; 2,600 tested, 64% active
* hit, by the source's call; ? = inconclusive; nt = no result given; [ ] = dose if it differs, or a comment. The call rests on the fitted dose curve; in most records, active means well fitted curve in the direction sought with a large enough effect; inconclusive means small, poorly fitted or top-dose-only effect, or another doubt; inactive means no such curve, though single readings can be large; an effect the other way counts as inactive or inconclusive. Potency means the concentration at half of the fitted maximal effect.

SMILES	FEN1 inhibitor	Pol kappa inh-1	Pol eta inh-1	Pol beta inh	Pol iota inh	WRN helicase inh	Pol iota confirm	Pol eta inh-2	others
CCOc1ccc(N2C(=O)CSC2=S)cc1	-4%	-2%	-9%	-3%	-20%	-2%	nt	nt
O=C1c2cccc3cccc(c23)C(=O)N1Cc1cccnc1	2%	0%	-15%	-1%	109%	-8%	nt	nt
CCOc1ccccc1N1CCN(CC(=O)N(C2CCCC2)C2CCS(=O)(=O)C2)CC1 (centres undefined)	6%	-12%	-10%	nt	-17%	9%	nt	nt
Cc1cccc(-n2cc(CN3CCCN(C=O)CC3)c(-c3cccc(F)c3)n2)c1	25%	2%	-13%	-12%	83%	-12%	nt	nt
O=c1c(OC2OC(CO)C(O)C(O)C2OC2OC(CO)C(O)C(O)C2O)c(-c2ccc(O)cc2)oc2cc(O)cc(O)c12 (centres undefined)	?	50µM*	11µM*	22µM*	28µM*	-10%[11.6 µM]	?	?
O=C(O)/C=C/c1ccc(-c2cccc(C(F)(F)F)c2)o1	16%	-2%[60.1 µM]	19%	12%	-1%	-4%	nt	nt
CCOC(=O)CSc1nnc(NC(=O)CN2CCN(C=O)CC2)s1	-8%	-1%	-4%	4%	4%	1%	nt	nt
Cn1c(SCC(=O)Nc2cccc(C(=O)O)c2)nnc1-c1cc2cc(Br)ccc2o1	-13%	-17%	?	?	?	-7%[11.6 µM]	?	?
O=C(O)C(C(=O)/C=C/c1ccco1)=C1SCCS1	-35%	45µM*	8.9µM*	25µM*	4µM*	?	53*	48*
N#Cc1ccc(CN2CCCC3(CCNCC3)C2)cc1	nt	1%[60.1 µM]	nt	nt	nt	nt	nt	nt
CCOC(=O)c1[nH]c2c(c1C)C(=O)CC(c1ccco1)C2 (centres undefined)	?	56µM*	20µM*	28µM*	?	?	67*	60*
O=C(O)c1ccc(/C=N/NC(=O)c2ccc(CN3c4cccc5cccc(c45)S3(=O)=O)cc2)cc1	?	?	22µM*	?	25µM*	?	?	60*
CCC(=O)N1CCc2cc(S(=O)(=O)N3CCCCCC3)ccc21	16%	-5%	4%	-5%	-14%	11%	nt	nt
O=S(=O)(Nc1ccc(Cl)cc1NS(=O)(=O)c1ccccc1)c1ccccc1	-4%	-1%	-7%	nt	?	-10%	nt	nt
Cc1c(C(=O)O)cccc1-n1c(C)cc(C=O)c1C	-12%	?	6.3µM*	16µM*	25µM*	-15%	30*	19*
CCC(=O)NCCc1c[nH]c2ccccc12	-10%	-12%	2%	27%	8%	-3%	nt	nt
Cc1ccc2c(c1)c1c3n2CCN(C(=O)CN2CCN(C)CC2)C3CCC1 (centres undefined)	-2%	-18%	8%	20%	13%	0%	nt	nt
Cc1cc(=O)oc(C)c1C(=O)NCCC1=CCCCC1	6%	-13%	-3%	16%	15%	-1%	nt	nt
COc1ccc(O)c(C(c2c(C)[nH][nH]c2=O)c2c(C)[nH][nH]c2=O)c1	-32%	-1%	-13%	?	-90%	-4%[11.6 µM]	?	nt
O=C1NC(=Nc2ccc3ccccc3c2)S/C1=C/c1ccco1	-8%	?	35µM*	8.9µM*	?	-4%[11.6 µM]	38*	?	Pol kappa inh-2=27*
O=C(/C=C/c1ccc(O)c(O)c1)NC(=O)c1ccccc1O	?	32µM*	7.9µM*	10µM*	?	56µM*	?	60*
C=CCN(CC=C)CC(=O)Nn1c(C)ccc1C	9%	?	20µM*	nt	?	?	nt	?
